Source: paper PMC4336329 (PLoS ONE, 2015)
Screen size: about 310,000 compounds; about 14,000 (4.5%) showed an effect of 50% or more. Effects have a minus sign here. Shown is part of a subset that was picked to be rich in strong results.

The compounds below were run against human ether-à-go-go-related gene (hERG) potassium channel (human, UniProt Q12809) (assay: primary screen, population patch clamp on CHO cells stably expressing hERG; higher = less effect of the substance).
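Further: peak tail current of the secondary pulse compared with the same well before compound.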

Sequence of human ether-à-go-go-related gene (hERG) potassium channel (Q12809 whole entry, looked up): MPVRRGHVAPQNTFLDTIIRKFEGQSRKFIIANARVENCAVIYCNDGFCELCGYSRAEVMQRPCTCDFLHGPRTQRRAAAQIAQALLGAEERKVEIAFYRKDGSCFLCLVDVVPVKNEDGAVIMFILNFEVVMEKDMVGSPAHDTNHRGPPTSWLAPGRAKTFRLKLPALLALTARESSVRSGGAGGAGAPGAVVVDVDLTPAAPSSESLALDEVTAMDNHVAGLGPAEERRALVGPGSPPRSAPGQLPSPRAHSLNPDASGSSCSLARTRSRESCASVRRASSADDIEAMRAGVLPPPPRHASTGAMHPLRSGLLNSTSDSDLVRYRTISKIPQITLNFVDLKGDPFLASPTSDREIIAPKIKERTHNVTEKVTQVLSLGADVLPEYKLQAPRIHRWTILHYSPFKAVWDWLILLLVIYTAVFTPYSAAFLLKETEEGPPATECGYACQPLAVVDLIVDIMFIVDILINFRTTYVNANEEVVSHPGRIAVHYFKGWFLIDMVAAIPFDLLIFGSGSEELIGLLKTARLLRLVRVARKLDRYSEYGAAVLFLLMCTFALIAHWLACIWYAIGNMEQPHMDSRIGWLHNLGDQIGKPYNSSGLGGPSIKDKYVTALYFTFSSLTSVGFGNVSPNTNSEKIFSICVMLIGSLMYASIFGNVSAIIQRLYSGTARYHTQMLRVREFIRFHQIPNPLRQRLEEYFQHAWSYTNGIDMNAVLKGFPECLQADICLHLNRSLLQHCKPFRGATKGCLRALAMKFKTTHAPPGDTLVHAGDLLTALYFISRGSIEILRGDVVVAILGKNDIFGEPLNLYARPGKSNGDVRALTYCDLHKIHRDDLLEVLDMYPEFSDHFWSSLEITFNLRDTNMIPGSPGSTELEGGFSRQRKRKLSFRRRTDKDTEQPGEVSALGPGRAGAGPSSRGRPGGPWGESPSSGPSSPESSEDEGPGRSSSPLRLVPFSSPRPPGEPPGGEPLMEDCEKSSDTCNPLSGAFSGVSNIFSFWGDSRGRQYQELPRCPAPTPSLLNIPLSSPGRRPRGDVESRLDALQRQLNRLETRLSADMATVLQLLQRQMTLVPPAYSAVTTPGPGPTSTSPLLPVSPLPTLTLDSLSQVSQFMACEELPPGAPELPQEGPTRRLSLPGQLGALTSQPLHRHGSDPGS

Question: With `O=C(NC1CCCCC1)N1CCN(c2ccc(Cl)cc2)CC1` as the compound, how does the “hERG current change (%, negative = inhibition) at 10uM” value read?
Answer: -27.8%

Question: How did the “hERG current change (%, negative = inhibition) at 10uM” value turn out when `CC(=O)NC(Cc1c[nH]c2ccccc12)C(=O)NCc1ccco1` (stereo not drawn) was run?
Answer: 12.5%

Question: Which “hERG current change (%, negative = inhibition) at 10uM” value does the source give for `COCCn1c(SC(C)C(=O)NCC2CCCO2)nc2sc3c(c2c1=O)CCC3` (stereo not drawn) here?
Answer: -8.18%

Question: Which “hERG current change (%, negative = inhibition) at 10uM” value does the source give for `c1ccc2c(c1)c1cccc3ccc4cccc2c4c31` here?
Answer: 16.4%

Question: With `O=C(C1COc2ccccc2O1)N1CCN(c2nc3ccccc3s2)CC1` (stereo not drawn) as the compound, how does the “hERG current change (%, negative = inhibition) at 10uM” value read?
Answer: -27.9%

Question: For `CSc1ccc(/C=N/n2c(C3CCCCC3)n[nH]c2=S)cc1`, which “hERG current change (%, negative = inhibition) at 10uM” value is on record?
Answer: 21.9%

Question: How did the “hERG current change (%, negative = inhibition) at 10uM” value turn out when `Cc1ccc(NC(=O)NCCCl)cc1S(=O)(=O)N1CCOCC1` was run?
Answer: 1.99%

Question: `Cc1nn(C(C)C(=O)NC(C)CCc2ccccc2)c(=O)c2cc3occc3n12` (stereo not drawn) was tested. Which “hERG current change (%, negative = inhibition) at 10uM” value did it give?
Answer: -13.7%

Question: With `O=C(NCC(=O)N1CCN(Cc2ccccc2)CC1)c1ccc(Br)cc1` as the compound, how does the “hERG current change (%, negative = inhibition) at 10uM” value read?
Answer: -53.5%

Question: With `Cc1cc(C)n(-c2nc(C)nc3c2cnn3-c2ccccc2)n1` as the compound, how does the “hERG current change (%, negative = inhibition) at 10uM” value read?
Answer: 13%

Question: `Cc1ccc(OCCn2c(=O)sc3ccccc32)cc1` was tested. Which “hERG current change (%, negative = inhibition) at 10uM” value did it give?
Answer: 4.98%

Question: How did the “hERG current change (%, negative = inhibition) at 10uM” value turn out when `CCOc1ccc(C2=Nn3c(nnc3-c3ccco3)SC2)cc1` was run?
Answer: -10.7%

Question: Which “hERG current change (%, negative = inhibition) at 10uM” value does the source give for `CCOC(=O)N1CCC(N2C(=O)c3ccccc3C2Nc2ccccc2C)CC1` (stereo not drawn) here?
Answer: -46.5%

Question: With `N#Cc1nc(-c2cccs2)oc1NCc1ccco1` as the compound, how does the “hERG current change (%, negative = inhibition) at 10uM” value read?
Answer: -5.22%

Question: Which “hERG current change (%, negative = inhibition) at 10uM” value does the source give for `CCCCCCn1c(SCCC)nc2c1c(=O)[nH]c(=O)n2C` here?
Answer: -9.85%

Question: For `Cc1cc(N2CCN(C)CC2)ccc1NC(=O)c1ccc(-c2ccc(Cl)cc2)o1`, which “hERG current change (%, negative = inhibition) at 10uM” value is on record?
Answer: -80%

Question: Which “hERG current change (%, negative = inhibition) at 10uM” value does the source give for `Cc1cccc(NC(=O)CN2C(=O)N/C(=C\c3ccc(N4CCOCC4)cc3)C2=O)c1` here?
Answer: 9.92%

Question: How did the “hERG current change (%, negative = inhibition) at 10uM” value turn out when `CCOc1ccc(NC(=O)C(=O)NCCN2CCN(S(=O)(=O)c3ccccc3)CC2)cc1` was run?
Answer: -8.75%

Question: Which “hERG current change (%, negative = inhibition) at 10uM” value does the source give for `CCOC(=O)CC1C(=O)NCCN1C(=O)Nc1ccc(Cl)cc1` (stereo not drawn) here?
Answer: 2.37%

Question: `CCCNC(=O)C1CCN(S(=O)(=O)c2ccc(Br)cc2)CC1` was tested. Which “hERG current change (%, negative = inhibition) at 10uM” value did it give?
Answer: -1.78%

Question: With `CCCn1cc([C@@H]2C[C@H]3CN(Cc4cccc(Cl)c4)C(=O)[C@]34CCCN24)c(C)n1` as the compound, how does the “hERG current change (%, negative = inhibition) at 10uM” value read?
Answer: -67.3%

Question: `COc1ccc(C(=O)NCCCN2CCOCC2)cc1` was tested. Which “hERG current change (%, negative = inhibition) at 10uM” value did it give?
Answer: -1.82%

Question: Which “hERG current change (%, negative = inhibition) at 10uM” value does the source give for `COc1ccccc1S(=O)(=O)Cc1ccc(C(=O)NCCN2CCCC2)o1` here?
Answer: -8.12%

Question: Which “hERG current change (%, negative = inhibition) at 10uM” value does the source give for `CC1CCCC(C)N1C(=C(Cl)Cl)C(=C1SCCS1)[N+](=O)[O-]` (stereo not drawn) here?
Answer: 16.7%

Question: Which “hERG current change (%, negative = inhibition) at 10uM” value does the source give for `CC(C)NC(=O)c1ccc(CN2CCC(Cc3ccccc3)CC2)cc1` here?
Answer: -37.2%

Question: With `O=C(C1CC(=O)N(c2ccc(F)cc2)C1)N1CCCCCC1` (stereo not drawn) as the compound, how does the “hERG current change (%, negative = inhibition) at 10uM” value read?
Answer: -6.27%

Question: How did the “hERG current change (%, negative = inhibition) at 10uM” value turn out when `COc1ccc(CN2CCN(CCCc3ccccc3)CC2)c(OC)c1` was run?
Answer: -76.6%

Question: For `O=C(NCc1ccco1)c1ccc(CS(=O)(=O)c2cccc(C(F)(F)F)c2)o1`, which “hERG current change (%, negative = inhibition) at 10uM” value is on record?
Answer: -60.3%

Question: With `CC1CCN(c2ccc3nnc(CCC(=O)Nc4cc(F)ccc4F)n3n2)CC1` as the compound, how does the “hERG current change (%, negative = inhibition) at 10uM” value read?
Answer: -37.5%

Question: `O=C1CN=C(c2ccc(Br)cc2)c2c(sc3c2CCCC3)N1CCN1CCCCC1` was tested. Which “hERG current change (%, negative = inhibition) at 10uM” value did it give?
Answer: -64.4%

Question: For `COc1ccc(CN2CCN(Cc3ccccc3)CC2)c(OC)c1`, which “hERG current change (%, negative = inhibition) at 10uM” value is on record?
Answer: -69.9%

Question: How did the “hERG current change (%, negative = inhibition) at 10uM” value turn out when `Cc1ccc(-c2nnc(N3CCN(C(=O)CSc4ncn[nH]4)CC3)c3ccccc23)cc1` was run?
Answer: -32.6%

Question: With `CC(=O)c1cnc2cc(-c3ccc(C)cc3)nn2c1C` as the compound, how does the “hERG current change (%, negative = inhibition) at 10uM” value read?
Answer: -4.26%

Question: For `O=C(CC1N=C2c3ccccc3N=C(SCc3ccc(F)cc3)N2C1=O)NCc1ccco1` (stereo not drawn), which “hERG current change (%, negative = inhibition) at 10uM” value is on record?
Answer: -73.9%

Question: With `Cc1ccc(S(=O)(=O)NCCC(=O)OCC(=O)Nc2ccccc2Cl)cc1` as the compound, how does the “hERG current change (%, negative = inhibition) at 10uM” value read?
Answer: -10.5%

Question: `CCN(Cc1ccccc1)Cc1c(C)[nH]c2c(C)c(C)ccc2c1=O` was tested. Which “hERG current change (%, negative = inhibition) at 10uM” value did it give?
Answer: -40.6%

Question: `O=C(Nc1ccccc1)Nc1ccc2c(c1)CCC2` was tested. Which “hERG current change (%, negative = inhibition) at 10uM” value did it give?
Answer: 29.8%

Question: How did the “hERG current change (%, negative = inhibition) at 10uM” value turn out when `COc1cccc(OC)c1OCCN1CCCC1` was run?
Answer: 15.8%

Question: For `CN(CCC1CCOCC1)C(=O)C1CCC(=O)N(CCc2ccccc2)C1` (stereo not drawn), which “hERG current change (%, negative = inhibition) at 10uM” value is on record?
Answer: -15.1%

Question: With `CCN1C(=O)c2cccc3c(NS(=O)(=O)c4ccc(NC(C)=O)cc4)ccc1c23` as the compound, how does the “hERG current change (%, negative = inhibition) at 10uM” value read?
Answer: -8.89%

Question: For `Cc1ccc(S(=O)(=O)N(C)C)cc1NC(=O)COC(=O)/C=C/c1ccc2c(c1)OCO2`, which “hERG current change (%, negative = inhibition) at 10uM” value is on record?
Answer: -9.63%

Question: For `CCOC(=O)c1sc(NC(=O)CCN2CC(C)OC(C)C2)c(C(=O)OCC)c1C.O=C(O)C(=O)O` (stereo not drawn), which “hERG current change (%, negative = inhibition) at 10uM” value is on record?
Answer: 13.9%

Question: Which “hERG current change (%, negative = inhibition) at 10uM” value does the source give for `CCc1nnc2n1N=C(c1ccc([N+](=O)[O-])cc1)CS2` here?
Answer: -65.5%

Question: With `CCN1CCc2c(C#N)c(NCc3ccccc3)nc(N(CC)CC)c2C1` as the compound, how does the “hERG current change (%, negative = inhibition) at 10uM” value read?
Answer: -68.5%

Question: For `Cn1ccc(C(=O)Nc2ccc3c(c2)OCCO3)n1`, which “hERG current change (%, negative = inhibition) at 10uM” value is on record?
Answer: 21.9%

Question: For `CCCNCc1cc(OCC)c(OCC(=O)Nc2ccccc2)cc1Br`, which “hERG current change (%, negative = inhibition) at 10uM” value is on record?
Answer: -24.7%

Question: How did the “hERG current change (%, negative = inhibition) at 10uM” value turn out when `Cc1ccc2cccc(Oc3ncnc4scc(-c5ccc(Cl)cc5)c34)c2n1` was run?
Answer: 3.87%

Question: With `CN(C)C(=O)CCC(=O)N1CCCCC1C(=O)Nc1ccc(Oc2ccccc2F)cc1` (stereo not drawn) as the compound, how does the “hERG current change (%, negative = inhibition) at 10uM” value read?
Answer: -43.9%

Question: Which “hERG current change (%, negative = inhibition) at 10uM” value does the source give for `O=C(/C=C/c1ccco1)NC(=S)Nc1ccccn1` here?
Answer: -3.42%

Question: Which “hERG current change (%, negative = inhibition) at 10uM” value does the source give for `Cc1ccc(N(C)C(=O)n2cnc3ccccc32)cc1` here?
Answer: -1.52%

Question: With `O=S(=O)(c1ccccc1OC(F)(F)F)N1CCN(c2ccnc3cc(Cl)ccc23)CC1` as the compound, how does the “hERG current change (%, negative = inhibition) at 10uM” value read?
Answer: -18.4%

Question: How did the “hERG current change (%, negative = inhibition) at 10uM” value turn out when `CN(c1ccccc1)S(=O)(=O)c1cccc(NC(=O)Cc2ccc(Cl)cc2)c1` was run?
Answer: 9.43%

Question: `O=c1c2ccccc2nc2n1C(CSCc1ccc(Cl)cc1Cl)CS2` (stereo not drawn) was tested. Which “hERG current change (%, negative = inhibition) at 10uM” value did it give?
Answer: -21.8%

Question: How did the “hERG current change (%, negative = inhibition) at 10uM” value turn out when `COCCCNCCOCCOc1ccc(Cl)cc1C(C)(C)C.O=C(O)C(=O)O` was run?
Answer: -50.6%

Question: Which “hERG current change (%, negative = inhibition) at 10uM” value does the source give for `O=C(NCc1ccccn1)c1cc(S(=O)(=O)N2CCCCC2)ccc1Cl` here?
Answer: 3.78%

Question: Which “hERG current change (%, negative = inhibition) at 10uM” value does the source give for `CCCC(=O)N1CCN(c2ccc(NC(=O)c3cccs3)cc2Cl)CC1` here?
Answer: -66.8%

Question: `N=c1c(S(=O)(=O)c2ccc(Cl)cc2)cc2c(=O)n3ccccc3nc2n1CCc1ccccc1` was tested. Which “hERG current change (%, negative = inhibition) at 10uM” value did it give?
Answer: 4.68%

Question: For `O=C(CCc1nc2ccccc2s1)N1CCN(S(=O)(=O)c2cccs2)CC1`, which “hERG current change (%, negative = inhibition) at 10uM” value is on record?
Answer: -66.7%

Question: For `COc1ccc(C)cc1Nc1n[n+](-c2ccccc2)c(-c2ccc(C(=O)O)cc2)s1.[Cl-]`, which “hERG current change (%, negative = inhibition) at 10uM” value is on record?
Answer: 18%

Question: Which “hERG current change (%, negative = inhibition) at 10uM” value does the source give for `OCCCc1nc2n(n1)C(c1ccccc1)C=C(c1ccc(F)cc1)N2` (stereo not drawn) here?
Answer: -12.8%

Question: For `O=C(CCC1CCCCC1)NNC(=O)c1cnccn1`, which “hERG current change (%, negative = inhibition) at 10uM” value is on record?
Answer: -4.92%

Question: Which “hERG current change (%, negative = inhibition) at 10uM” value does the source give for `CN(C)S(=O)(=O)N1CCN(c2ccc(Cl)cc2)CC1` here?
Answer: -14.4%

Question: `C=CCN(CC=C)C(=O)C(=O)c1ccn(-c2c(C)csc2C(=O)OC)c1` was tested. Which “hERG current change (%, negative = inhibition) at 10uM” value did it give?
Answer: -70.3%
